Screening results from PubChem.
TMEM16A inh: TMEM16A chloride channel inhibitors, primary screen, cell-based, HTS; Anoctamin-1 (Mus musculus), Q8BHY3; HEK293 TMEM16A/YFP iodide influx fluorescence, ionomycin; normalized B-score (activity score, 25-100; higher = stronger inhibition) at 10 µM; 1.2% of 310,000 active; AID 588511, 2011;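 active = ratio plate-corrected score three or more library SD toward inhibition, starting fluorescence score within five deviations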;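 also: score derived from kinetic fluorescence span divided by baseline fluorescence per well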
TLR4 MyD88 comp: inhibitors of TLR4-MyD88 association in cells, primary screen, cell-based, HeLa CL3-4, BLA complementation, FRET ratio; HeLa CL3-4 TLR4/MyD88 BLA complementation; inhibition, % at 8.4 µM; 0.18% of 200,000 active; in the data active = inhibition above about 25%
GRK2 inh: compounds blocking aptamer binding on GRK2 – biochemical, human GRK2, bead flow cytometry, HTS, primary screen; inhibition of aptamer binding, % at 10 µM; Beta-adrenergic receptor kinase 1 (Homo sapiens), P25098; 0.59% of 330,000 active; FAM-aptamer displacement from GRK2;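 active = inhibition of aptamer binding above 40%, roughly 3 SD of noise, on plates passing a quality check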;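 also: median bead fluorescence of bound FAM aptamer so fluorescent compounds give negative values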
TMEM16A act: TMEM16A chloride channel activators or potentiators, primary screen, cell-based, HTS. AID 623877, 2012. B-score at 10 µM. 0.3% of 340,000 active. HEK293 TMEM16A/YFP-H148Q/I152L, iodide quench fluorescence; hits give low values. Anoctamin-1 (Mus musculus), Q8BHY3;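 active = fluorescence-ratio B-score plate-corrected deviation score at least 3 library SD below zero, with starting fluorescence score within 5 deviations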;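 also: channel opened by trigger with iodide after compound preincubation; score built on the fluorescence ratio of max minus min over baseline; more negative score means more quench and so TMEM16A activation or potentiation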
TLR9-MyD88 block: inhibitors of TLR9-MyD88 association in cells, primary screen, cell-based, CHO, BLA complementation, fluorescence; Toll-like receptor 9 (Homo sapiens) + Myeloid differentiation primary response protein …; CCF4 FRET ratio; inhibition, % at 4.98 µM; 0.21% of 340,000 active;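 active = inhibition above the mean over all tested compounds plus 3 SD, cut at about 21% in these data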
NOD2 RIPK2 PPI: NOD2-RIPK2 binding disruptors in cells, primary screen, fluorescence, CHO cells, BLA complementation. inhibition, % at 4.98 µM. 0.38% of 360,000 active. Receptor-interacting serine/threonine-protein kinase 2 (Homo sapiens), O43353. CCF4 ratio; in the data active = inhibition above about 21%
Target sequence (O43353 whole entry, looked up): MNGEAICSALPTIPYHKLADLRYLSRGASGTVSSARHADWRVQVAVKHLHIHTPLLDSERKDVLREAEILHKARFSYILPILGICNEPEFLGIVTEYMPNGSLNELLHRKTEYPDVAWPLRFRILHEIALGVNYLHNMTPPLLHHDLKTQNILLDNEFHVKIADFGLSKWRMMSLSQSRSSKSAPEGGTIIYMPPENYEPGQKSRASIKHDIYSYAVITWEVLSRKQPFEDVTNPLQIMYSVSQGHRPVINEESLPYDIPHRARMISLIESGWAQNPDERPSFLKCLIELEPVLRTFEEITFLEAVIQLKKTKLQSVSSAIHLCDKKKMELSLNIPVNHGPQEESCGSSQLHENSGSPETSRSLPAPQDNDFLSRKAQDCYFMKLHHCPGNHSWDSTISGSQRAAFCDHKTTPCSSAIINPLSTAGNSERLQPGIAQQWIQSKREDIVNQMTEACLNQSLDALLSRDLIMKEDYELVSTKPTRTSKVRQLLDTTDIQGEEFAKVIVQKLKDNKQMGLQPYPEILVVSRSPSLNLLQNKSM
Hits are given with their value; 0 = inactive; - = no result shown. Compounds with a hit are over-represented: about 2.2% of the library has one in this group of screens.

SMILES	TMEM16A inh	TLR4 MyD88 comp	GRK2 inh	TMEM16A act	TLR9-MyD88 block	NOD2 RIPK2 PPI
O=C(C[n+]1cccc(/C=N/O)c1)NC(=O)Nc1ccccc1	-	-	-	-	-	0
CCOC(=O)N1CCN(C(=O)C[C@@H]2C[C@@]3(C(=O)OC)CCCCC=C3N(CCc3ccc(OC)c(OC)c3)C2=O)CC1	-	-	-	-	-	0
C=CCCCN(Cc1ccccc1)S(=O)(=O)c1ccccc1Br	25	-	0	-6.2	0	0
CCCN1CCN(C(=O)c2ccc(F)c(S(=O)(=O)N3CCOCC3)c2)CC1	-	-	0	0	0	0
Cc1ccc(NS(=O)(=O)c2cccc(C(=O)N3CCCCCCC3)c2)cc1	0	-	0	0	0	0
COc1ccccc1N1CCN(C(=O)c2oc3cc(C)cc(C)c3c2C)CC1	25	0	0	0	0	0
Cc1ccc(S(=O)(=O)N(C)CC(=O)O/N=C(\N)c2cccc(Br)c2)cc1	0	-	0	-14	0	0
CCc1ncc(C)nc1CC	100	-	0	0	0	0
O=C(COc1ccc(Cc2ccccc2)cc1)c1ccc(F)cc1	0	0	0	0	0	0
O=S(=O)(N/N=C1/CC(c2ccccc2)Oc2ccccc21)c1ccc(Br)cc1 (stereo unspecified)	25	0	0	0	0	0
COc1cc(/C=N/NC(=S)NC2CC3CC2C2C=CCC32)ccc1O (stereo unspecified)	100	-	0	0	0	0
Cc1cc(C)c2c(=O)n(CC(=O)NC3CCCC3)sc2n1	0	-	0	0	0	0
COc1ccccc1OCCSc1nc2ccc([N+](=O)[O-])cc2s1	100	0	0	0	0	0
O=C(/C=C/c1ccc(Cl)cc1Cl)NCCSc1ccccc1	25	0	0	0	0	0
CCOC(=O)c1sc(NC(=O)CSc2nnc(Cc3ccccc3)o2)c(C#N)c1C	0	0	0	0	0	0
O=C(c1ccc(-c2ccccc2)cc1)C1CCCN(C(=O)c2ccncc2)C1 (stereo unspecified)	0	0	0	0	0	0
Cc1ccc(/C=C2/C(=O)ON=C2c2ccccc2)o1	25	-	0	0	0	0
N#CC1=C(N)NC(SCc2ccc(Br)cc2)=C(C#N)C12CCCCC2	100	0	0	0	0	0
CCCNC(=O)OC[C@H]1O[C@H](CCO/N=C(\C)CCN2CCc3nc(-c4ccccc4)c(-c4ccccc4)cc3C2)C=C[C@@H]1Oc1ccc(OC)cc1	0	0	0	-	-	-
CC1=C(C(N)=O)C(c2cccs2)n2ncnc2N1 (stereo unspecified)	0	-	0	0	0	0
O=c1cc(C(F)(F)F)[nH]c2c(C(F)(F)F)cccc12	100	0	0	0	0	0
COc1ccc(-c2cnc(N)nc2-c2ccc(OC)cc2O)cc1	0	0	0	-17	0	0
CCC(/C=C1\Sc2ccc(OC)cc2N1CCO)=C\c1sc2ccc(OC)cc2[n+]1CCO	0	0	100	0	0	0
CCOC(=O)/C(=N\Nc1ccc(Cl)cc1)c1csc(Nc2ccccc2)n1	100	0	0	0	0	0
CSCC[C@H](NC(=O)OC(C)(C)C)c1nnc(SCc2ccccc2)o1	0	0	0	0	0	0
SMILES	TMEM16A inh	TLR4 MyD88 comp	GRK2 inh	TMEM16A act	TLR9-MyD88 block	NOD2 RIPK2 PPI
N#Cc1c(N)sc2c1CCN(CCc1ccccc1)C2	25	0	0	0	0	0
COCCN(C(=O)COC(=O)c1cc2c(s1)CCC2)c1c(N)n(Cc2ccccc2)c(=O)[nH]c1=O	0	-	98	0	0	0
N#CC(C#N)=Cc1ccc(-c2ccc(S(=O)(=O)N=C(N)N)cc2)o1	0	0	100	0	0	0
O=[N+]([O-])c1cnc(N2CCCCC2)c([N+](=O)[O-])c1	0	0	0	0	0	0
O=C(Nc1ccc([N+](=O)[O-])cc1Cl)c1cc(Cl)ccc1O	100	-	0	0	0	0
COc1ccc(F)cc1C(=O)C1CCCN(C(=O)c2ccccc2N(C)C)C1 (stereo unspecified)	0	-	0	0	0	0
O=Cc1ccc(-c2nc3ccccc3s2)o1	0	0	0	0	0	0
CCCCNC(=O)c1[nH]c(C2CCNCC2)nc1-c1cccc(C(F)(F)F)c1	-	-	-	-	-	0
NC(=O)c1ccc(Br)c(S(=O)(=O)N2CCCCC2)c1	0	0	0	0	0	0
CCN1CCN(C(CNS(=O)(=O)c2cccs2)c2cccnc2)CC1 (stereo unspecified)	0	-	0	0	0	0
CC(C)(C)c1ccc(/C=C2\CCn3c2nc2cc(C(=O)O)ccc2c3=O)cc1	0	-	0	0	0	0
N#C/C(=C\c1ccc(O)c(O)c1)C(=O)Nc1ccccc1	0	-	0	-5.2	0	0
CC(=O)OCCn1c(C)[n+](CCOC(C)=O)c2cc(Cl)c(Cl)cc21	0	0	0	0	0	0
COc1ccc(NS(=O)(=O)c2ccc(C(=O)N3CCN(Cc4ccccc4)CC3)cc2)cc1	25	0	0	0	0	0
FC(F)C(F)(F)C(F)(F)C(F)(F)c1cc(-c2ccccc2)n[nH]1	100	0	0	0	0	0
ON1C(c2ccc(Cl)cc2Cl)N(O)[C@H]2CCCC[C@H]21 (stereo partly specified)	100	0	0	0	0	0
O=c1cc(-c2ccccc2)[nH]n1-c1ccc([N+](=O)[O-])cc1	100	0	0	0	0	0
N#C/C(=C\c1ccc(OC(=O)c2ccc(Cl)s2)cc1)c1nc2ccccc2[nH]1	0	0	81	0	0	0
O=C(O)c1ccc(NC2=C(Cl)C(=O)c3ccccc3C2=O)cc1	100	-	0	0	0	0
CC(C)(CO)NCc1cccc(OCc2ccc(Cl)cc2)c1	0	0	0	0	0	0
O=C(NC(NNc1ccc([N+](=O)[O-])cc1)(C(F)(F)F)C(F)(F)F)c1ccc(F)cc1	100	0	0	0	0	0
O=[N+]([O-])c1ccc(NNC(=S)Nc2ccc(F)cc2)cc1	100	0	0	0	0	0
O=C(Nc1nccs1)c1cncc(Br)c1	0	0	0	0	0	0
C=CCOC(=O)c1cc(-c2ccc(/C=C3\C(=O)NC(=O)C(C#N)=C3C)o2)ccc1Cl	-	0	-	0	0	0
Cc1nc2ccc(NC(=O)c3cc([N+](=O)[O-])cc([N+](=O)[O-])c3Cl)cc2s1	0	0	0	-5.7	0	0
COc1ccc(C(=O)NC(=S)N2CC(C)OC(C)C2)cc1OC (stereo unspecified)	0	0	56	0	0	0
CC(C)c1cccc(C(C)C)c1NC(=O)CN1C(=O)NC2(CCCCCCC2)C1=O	-	-	0	0	0	0
